Laboratory results reported in ChEMBL document CHEMBL3988442, “University of Dundee, Small-Polar-MMV Screening Library” (2021).
For some of these results: Potency and affinity values are given separately.

Assays:
Set-up in all cases: scale not given: direction of the effect not stated beside the values
[1] = target: Protein translocase subunit SecA (Escherichia coli (strain K12)) (UniProt P10408); assay: Assay to Identify E. coli SecA ATPase Inhibitors; assay type: functional; details: 30 µM
[2] = target: T1, Ubiquitin-activating enzyme e1, putative (Leishmania donovani (strain BPK282A1)) (UniProt E9BSI1); assay: Leishmania donovani Ubiquitin Activating Enzyme (LdE1); assay type: functional; details: 30 µM
T1 sequence (whole entry): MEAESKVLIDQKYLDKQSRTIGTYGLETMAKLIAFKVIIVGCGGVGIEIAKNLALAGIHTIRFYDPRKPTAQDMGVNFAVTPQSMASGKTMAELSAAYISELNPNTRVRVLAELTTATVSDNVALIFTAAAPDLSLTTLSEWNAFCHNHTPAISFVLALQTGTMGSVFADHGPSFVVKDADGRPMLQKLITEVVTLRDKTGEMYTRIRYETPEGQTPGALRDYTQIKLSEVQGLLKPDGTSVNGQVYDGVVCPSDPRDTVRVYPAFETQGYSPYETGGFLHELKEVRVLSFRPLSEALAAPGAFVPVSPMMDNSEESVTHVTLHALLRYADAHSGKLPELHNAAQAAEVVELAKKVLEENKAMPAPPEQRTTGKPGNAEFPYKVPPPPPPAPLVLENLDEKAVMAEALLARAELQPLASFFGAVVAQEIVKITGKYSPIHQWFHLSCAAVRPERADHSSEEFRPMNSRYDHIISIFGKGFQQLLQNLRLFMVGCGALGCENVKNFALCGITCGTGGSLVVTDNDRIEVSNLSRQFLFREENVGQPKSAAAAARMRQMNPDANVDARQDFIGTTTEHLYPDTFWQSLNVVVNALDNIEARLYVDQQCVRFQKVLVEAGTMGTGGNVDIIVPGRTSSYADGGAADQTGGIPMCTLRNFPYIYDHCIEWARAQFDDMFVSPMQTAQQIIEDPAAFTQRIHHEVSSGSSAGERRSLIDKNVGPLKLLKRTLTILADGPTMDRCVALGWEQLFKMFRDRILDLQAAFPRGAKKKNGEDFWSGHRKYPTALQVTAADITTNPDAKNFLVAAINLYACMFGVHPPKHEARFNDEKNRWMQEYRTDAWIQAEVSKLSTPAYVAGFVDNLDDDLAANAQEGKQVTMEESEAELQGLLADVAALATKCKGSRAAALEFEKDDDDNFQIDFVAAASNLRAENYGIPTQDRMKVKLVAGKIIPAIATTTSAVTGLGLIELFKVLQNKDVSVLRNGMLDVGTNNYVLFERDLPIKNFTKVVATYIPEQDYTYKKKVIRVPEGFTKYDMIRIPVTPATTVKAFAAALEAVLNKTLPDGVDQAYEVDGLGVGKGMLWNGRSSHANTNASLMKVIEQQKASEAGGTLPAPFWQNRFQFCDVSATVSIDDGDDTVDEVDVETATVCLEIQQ

[3] = target: T2, Aspartate--tRNA(Asp/Asn) ligase (Mycobacterium tuberculosis (strain ATCC 25618 / H37Rv)) (UniProt P9WFW3); assay: Assay for Asp RNA synthetase-1 from Mycobacterium tuberculosis; assay type: functional; details: 30 µM; further: in the data most compounds retested in dose-response had high values
T2 sequence (whole entry): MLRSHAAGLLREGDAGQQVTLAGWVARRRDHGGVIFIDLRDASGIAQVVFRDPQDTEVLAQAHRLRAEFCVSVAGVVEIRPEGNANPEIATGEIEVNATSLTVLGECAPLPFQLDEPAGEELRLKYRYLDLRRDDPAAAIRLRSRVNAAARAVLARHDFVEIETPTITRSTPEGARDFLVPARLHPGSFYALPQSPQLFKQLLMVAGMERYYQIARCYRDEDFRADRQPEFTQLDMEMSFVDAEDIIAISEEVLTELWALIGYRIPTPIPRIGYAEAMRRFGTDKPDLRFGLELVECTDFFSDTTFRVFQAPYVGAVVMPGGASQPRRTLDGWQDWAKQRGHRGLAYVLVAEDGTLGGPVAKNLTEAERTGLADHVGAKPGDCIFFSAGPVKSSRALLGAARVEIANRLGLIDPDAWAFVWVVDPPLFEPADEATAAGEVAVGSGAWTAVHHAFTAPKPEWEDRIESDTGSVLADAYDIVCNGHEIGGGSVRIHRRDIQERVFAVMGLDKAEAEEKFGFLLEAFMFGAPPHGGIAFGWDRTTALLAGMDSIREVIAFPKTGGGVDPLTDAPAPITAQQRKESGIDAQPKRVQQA

[4] = target: AMP-activated protein kinase, AMPK (Homo sapiens) (UniProt P54646+O43741+P54619+Q9UGJ0+Q9Y478+Q13131+Q9UGI9); assay: AMP-dependent Kinase enzyme assay. An in vitro enzyme assay that detects ADP turnover that is directly proportional to AMPK activity. This uses naive AMPK that is activated during the assay with MK-8722; assay type: functional; details: 30 µM
[5] = target: Sialic acid-binding Ig-like lectin 9 (Homo sapiens) (UniProt Q9Y336); assay: Hs-Siglec9 ALPHAscreen SOP 20170721; details: 10 µM
Chain of Sialic acid-binding Ig-like lectin 9 (Homo sapiens) (Q9Y336 whole entry): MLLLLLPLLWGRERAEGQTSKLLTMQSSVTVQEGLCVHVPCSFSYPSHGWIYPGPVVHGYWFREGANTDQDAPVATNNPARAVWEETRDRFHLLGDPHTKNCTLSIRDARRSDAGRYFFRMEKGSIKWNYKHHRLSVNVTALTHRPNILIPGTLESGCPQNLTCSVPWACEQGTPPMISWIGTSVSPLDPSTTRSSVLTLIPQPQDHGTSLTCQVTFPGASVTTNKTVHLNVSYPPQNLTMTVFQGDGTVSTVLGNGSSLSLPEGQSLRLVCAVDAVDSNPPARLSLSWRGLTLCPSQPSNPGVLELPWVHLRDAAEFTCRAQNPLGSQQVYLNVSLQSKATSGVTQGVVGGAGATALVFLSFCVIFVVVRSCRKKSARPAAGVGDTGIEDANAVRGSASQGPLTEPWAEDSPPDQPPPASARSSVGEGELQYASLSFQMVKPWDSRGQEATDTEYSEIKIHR

Trypanosoma cruzi = assay: Trypanosoma cruzi phosphomannomutase and mannose-1-phosphate guanylyltransferase assay; assay type: functional; details: 10 µM
[6] = target: T3, Arginase-2, mitochondrial (Homo sapiens) (UniProt P78540); assay: in vitro enzyme assay to detect the production of urea directly proportional to the activity of Arginase II; assay type: functional; details: 33.3 µM; further: in the data most compounds retested in dose-response had high values
T3 sequence (whole entry): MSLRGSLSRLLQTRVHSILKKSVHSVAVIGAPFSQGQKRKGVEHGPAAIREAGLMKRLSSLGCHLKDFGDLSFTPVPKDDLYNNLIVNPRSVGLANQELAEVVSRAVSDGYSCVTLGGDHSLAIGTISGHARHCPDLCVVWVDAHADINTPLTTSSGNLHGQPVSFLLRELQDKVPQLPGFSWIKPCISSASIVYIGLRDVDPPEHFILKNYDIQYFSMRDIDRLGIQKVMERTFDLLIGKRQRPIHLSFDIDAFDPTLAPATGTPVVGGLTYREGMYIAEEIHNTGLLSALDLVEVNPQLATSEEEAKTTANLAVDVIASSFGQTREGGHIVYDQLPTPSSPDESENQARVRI

[7] = target: T4, Proteasome subunit beta (Trypanosoma cruzi) (UniProt O96673); assay: Trypanosoma cruzi proteasome chymotrypsin-like activity (TcProtChymo) assay.; further: in the data most compounds retested in dose-response had high values; assay type: functional; details: 9.37 µM
T4 sequence (whole entry): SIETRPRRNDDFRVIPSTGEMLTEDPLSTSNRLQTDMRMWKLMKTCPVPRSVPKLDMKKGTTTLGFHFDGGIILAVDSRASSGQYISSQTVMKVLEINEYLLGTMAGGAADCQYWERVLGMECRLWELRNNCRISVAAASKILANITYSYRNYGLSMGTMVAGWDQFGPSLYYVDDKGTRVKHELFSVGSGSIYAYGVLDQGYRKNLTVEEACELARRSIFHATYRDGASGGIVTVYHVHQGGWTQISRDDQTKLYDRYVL

Homo sapiens = species: Homo sapiens; assay: To identify inhibition of the IFN signalling (Jak-Stat) pathway via expression of an eGFP reporter gene under the control of an IFN-stimulated response element (ISRE) containing MxA promoter.; assay type: functional; details: 30 µM
[8] = target: Shiga toxin 2 (Escherichia coli O157:H7) (UniProt P09385+P09386); assay: E. coli 0.157:H7 Shiga Toxin SOP - stx2 screening assay; assay type: functional; details: 30 µM
[9] = target: T5, Tyrosyl-tRNA synthetase, putative (Trypanosoma cruzi (strain CL Brener)) (UniProt Q4DSP6); assay: Trypanosoma cruzi tyrosyl tRNA synthetase (TcYRS) _High Tyrosine SOP; assay type: functional; details: 30 µM; further: in the data most compounds retested in dose-response had high values
T5 sequence (whole entry): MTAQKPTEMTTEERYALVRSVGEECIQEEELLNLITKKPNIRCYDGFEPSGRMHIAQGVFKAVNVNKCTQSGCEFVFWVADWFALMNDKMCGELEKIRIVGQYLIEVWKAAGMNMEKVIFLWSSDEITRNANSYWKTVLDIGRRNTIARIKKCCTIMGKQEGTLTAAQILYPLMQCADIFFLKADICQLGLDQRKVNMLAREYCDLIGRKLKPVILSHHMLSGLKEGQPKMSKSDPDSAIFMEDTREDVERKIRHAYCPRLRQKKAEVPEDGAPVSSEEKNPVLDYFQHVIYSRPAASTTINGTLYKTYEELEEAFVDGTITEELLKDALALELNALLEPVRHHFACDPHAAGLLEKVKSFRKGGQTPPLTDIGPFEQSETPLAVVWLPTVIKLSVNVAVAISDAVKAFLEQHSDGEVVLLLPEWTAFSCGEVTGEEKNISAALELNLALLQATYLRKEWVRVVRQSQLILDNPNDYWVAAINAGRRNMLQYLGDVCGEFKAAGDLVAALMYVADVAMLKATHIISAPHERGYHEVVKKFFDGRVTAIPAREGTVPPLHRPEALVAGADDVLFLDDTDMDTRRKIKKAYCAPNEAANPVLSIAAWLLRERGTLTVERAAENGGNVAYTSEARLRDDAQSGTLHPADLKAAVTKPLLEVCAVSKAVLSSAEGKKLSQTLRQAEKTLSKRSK

[10] = target: T5, Tyrosyl-tRNA synthetase, putative (Trypanosoma cruzi (strain CL Brener)); assay: Trypanosoma cruzi tyrosyl tRNA synthetase (TcYRS) SOP; assay type: functional; details: 30 µM
[11] = target: Chromo domain-containing protein 1 (Saccharomyces cerevisiae (strain ATCC 204508 / S288c) (Baker's yeast)) (UniProt P32657); assay: ScCHD-1 Enzyme Inhibition Assay; assay type: functional; details: 30 µM; further: in the data most compounds retested in dose-response had high values
Chain of Chromo domain-containing protein 1 (Saccharomyces cerevisiae (strain ATCC 204508 / S288c) (Baker's yeast)) (P32657 whole entry, the tested form may be a part): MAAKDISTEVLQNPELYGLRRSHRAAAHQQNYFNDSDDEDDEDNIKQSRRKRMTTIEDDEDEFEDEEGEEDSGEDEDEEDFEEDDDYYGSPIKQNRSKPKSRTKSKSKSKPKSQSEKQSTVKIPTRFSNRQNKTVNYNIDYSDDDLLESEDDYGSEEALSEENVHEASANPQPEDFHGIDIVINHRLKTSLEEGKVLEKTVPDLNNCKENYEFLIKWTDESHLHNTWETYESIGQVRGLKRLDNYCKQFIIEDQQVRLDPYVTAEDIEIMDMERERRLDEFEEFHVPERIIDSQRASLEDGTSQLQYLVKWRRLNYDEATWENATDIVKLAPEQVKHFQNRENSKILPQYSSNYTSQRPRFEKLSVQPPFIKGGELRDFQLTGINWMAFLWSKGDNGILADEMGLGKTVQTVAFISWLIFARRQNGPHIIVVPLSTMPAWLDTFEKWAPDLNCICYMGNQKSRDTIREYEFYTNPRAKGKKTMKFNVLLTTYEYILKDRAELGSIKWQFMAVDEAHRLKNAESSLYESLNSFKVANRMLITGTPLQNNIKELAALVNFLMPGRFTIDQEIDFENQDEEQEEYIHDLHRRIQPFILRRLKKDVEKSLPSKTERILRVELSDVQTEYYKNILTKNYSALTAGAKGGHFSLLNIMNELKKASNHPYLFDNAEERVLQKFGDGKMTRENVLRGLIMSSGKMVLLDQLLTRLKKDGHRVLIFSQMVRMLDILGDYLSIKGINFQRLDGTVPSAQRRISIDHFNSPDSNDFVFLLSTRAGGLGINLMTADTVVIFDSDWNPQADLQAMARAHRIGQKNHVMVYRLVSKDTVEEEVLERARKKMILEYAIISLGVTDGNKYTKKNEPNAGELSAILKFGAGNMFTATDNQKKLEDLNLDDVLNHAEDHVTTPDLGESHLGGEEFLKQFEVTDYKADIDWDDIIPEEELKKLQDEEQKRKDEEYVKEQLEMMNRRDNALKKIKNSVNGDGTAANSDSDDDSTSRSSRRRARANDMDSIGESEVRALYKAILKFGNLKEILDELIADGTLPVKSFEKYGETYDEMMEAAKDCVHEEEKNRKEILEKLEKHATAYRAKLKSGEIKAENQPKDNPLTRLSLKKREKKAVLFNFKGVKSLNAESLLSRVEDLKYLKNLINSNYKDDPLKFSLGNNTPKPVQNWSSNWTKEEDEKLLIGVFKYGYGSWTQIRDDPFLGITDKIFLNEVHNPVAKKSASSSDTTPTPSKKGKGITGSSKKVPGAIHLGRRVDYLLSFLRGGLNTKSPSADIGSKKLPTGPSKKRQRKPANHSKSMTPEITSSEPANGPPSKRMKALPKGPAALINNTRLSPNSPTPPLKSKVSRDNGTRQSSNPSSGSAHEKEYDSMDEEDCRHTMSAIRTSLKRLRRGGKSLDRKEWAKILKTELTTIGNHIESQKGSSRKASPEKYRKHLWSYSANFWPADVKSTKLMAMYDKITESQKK

Chain of Protein translocase subunit SecA (Escherichia coli (strain K12)) (P10408 whole entry): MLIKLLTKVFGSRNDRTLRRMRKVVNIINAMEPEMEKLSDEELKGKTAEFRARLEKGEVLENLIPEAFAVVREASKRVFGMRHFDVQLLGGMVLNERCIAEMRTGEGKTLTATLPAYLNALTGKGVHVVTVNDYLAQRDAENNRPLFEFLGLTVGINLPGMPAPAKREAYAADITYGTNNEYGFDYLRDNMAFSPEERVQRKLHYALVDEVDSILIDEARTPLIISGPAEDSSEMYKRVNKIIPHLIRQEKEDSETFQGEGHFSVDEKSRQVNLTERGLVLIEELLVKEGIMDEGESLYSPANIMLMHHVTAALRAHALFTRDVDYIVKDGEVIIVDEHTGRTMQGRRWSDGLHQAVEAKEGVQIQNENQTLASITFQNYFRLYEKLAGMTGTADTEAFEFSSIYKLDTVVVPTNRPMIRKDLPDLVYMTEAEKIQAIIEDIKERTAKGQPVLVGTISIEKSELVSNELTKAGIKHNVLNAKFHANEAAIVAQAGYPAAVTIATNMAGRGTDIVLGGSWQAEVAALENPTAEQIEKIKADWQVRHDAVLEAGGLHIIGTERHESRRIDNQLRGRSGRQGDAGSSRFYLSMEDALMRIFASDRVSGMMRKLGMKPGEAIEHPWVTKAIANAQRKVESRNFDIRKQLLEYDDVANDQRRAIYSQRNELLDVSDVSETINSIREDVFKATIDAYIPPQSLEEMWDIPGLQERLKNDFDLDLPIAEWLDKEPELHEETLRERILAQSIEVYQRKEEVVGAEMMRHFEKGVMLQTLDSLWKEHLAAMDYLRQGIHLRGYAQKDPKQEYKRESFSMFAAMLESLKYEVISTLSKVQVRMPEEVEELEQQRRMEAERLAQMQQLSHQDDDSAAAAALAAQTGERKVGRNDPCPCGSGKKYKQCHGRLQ

SMILES	Percent Effect [1]	Percent Effect [2]	Percent Effect [3]	Percent Effect [4]	Percent Effect [5]	Percent Effect (Trypanosoma cruzi)	Percent Effect [6]	Percent Effect [7]	Percent Effect (Homo sapiens)	Percent Effect [8]	Percent Effect [9]	Percent Effect [10]	Percent Effect [11]
O=C(Nc1cccnc1)[C@H]1COC[C@H]2CN(C3CCCC3)C[C@H]21	-5.23%	8.11%	5.33%	1.79%	1.44%	2.15%	3.33%	10.2%	-5.51%	-10.3%	4.95%	11%	-4.54%
O=C(Cc1ccccn1)N1CCN2C[C@H](Oc3cccc(F)c3)C[C@H]2C1	-3.38%	0%	9.34%	1.39%	-4.03%	1.07%	-1.59%	1.84%	18.6%	-10.5%	-2.16%	-5.13%	-1.68%
c1cc(COC[C@@H]2CCC[C@@]23CNCCO3)ccn1	-6.97%	8.11%	4.08%	91.3%	-11.6%	-6.94%	-3.5%	10.7%	2.47%	-12.9%	-3.24%	0%	-2.52%
CCN1CCC2(CC1)CC(Nc1ncccn1)CO2 (stereo not given)	-4.33%	2.7%	-1.65%	-2.57%	1.3%	4.49%	35.8%	6.34%	8.12%	11.5%	6.93%	13.4%	-1.38%
c1cncc(N2CCCC3(CN(Cc4cccs4)CCO3)C2)c1 (stereo not given)	-4.82%	8.11%	1.48%	-14.4%	-11.3%	-4.2%	-1.59%	8.12%	29.1%	1.28%	-1.08%	5.13%	-3.66%
CN1C(=O)C2(CCN(CC3CC3)CC2)c2ccccc21	-0.0958%	10.8%	-2.95%	-1.71%	-10.2%	-6.16%	0.955%	16.4%	-8.93%	-0.91%	2.16%	17.9%	-2.43%
COc1cc(OC)c(C2SCC(=O)Nc3n[nH]cc32)cc1OC (stereo not given)	-4.64%	5.26%	10.6%	15.2%	0.428%	-0.682%	-7.1%	9.11%	20.6%	10.6%	2.13%	2.6%	-1.49%
CN(C)C(=O)CN1CCN(C(=O)Cc2csc(-c3ncccn3)n2)CC1	-3.23%	13.2%	-1.92%	-1.28%	12%	-3.19%	1.92%	8.69%	23.7%	30%	5.39%	9.76%	-7.21%
COc1ccc(-c2n[nH]cc2C2SCC(=O)Nc3[nH]ncc32)cc1 (stereo not given)	-3.63%	0%	0.479%	21.7%	3.15%	-3.41%	-17.8%	14.9%	16.2%	-3.31%	2.13%	7.79%	0.161%
Cc1noc(C)c1CN1C[C@H](OCC2CC2)[C@H]2OCCC[C@H]21	-4.83%	8.11%	-3.74%	-3.37%	5.64%	0.293%	4.71%	8.84%	-6.54%	-3.9%	7.53%	11.1%	-10.2%
